# Experimental data from PubChem BioAssay.
# Calls of active or inactive are those of the source.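 Rule for the calls, unless noted: active = inhibition of the reporter signal at or above 50%; inactive = inhibition below 50%.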
# Test: blockers of RIG-like receptor reporter activation – cell-based, Sendai virus stimulus, luciferase, 10K MLSCN set, TLR/RLR signaling modifier project, primary screen (AID 602276;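 active = inhibition at or above 50% at 10 µM; inactive = inhibition below 50%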;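 note: firefly luciferase from ISG56 promoter only with Renilla not read in this screen; 0% = Sendai virus plus DMSO and 100% = medium plus DMSO without virus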)
# Details: HEK293 RL24 IRF3 luciferase reporter, at 10 µM, active compounds read high
row,Structure (SMILES),inhibition
1,O=C(NCc1cccnc1)c1cccc(C(F)(F)F)c1,11.3% (inactive)
2,COc1ccc(C(=O)Nc2ccc(Cl)c(Cl)c2)c(OC)n1,-13.7% (inactive)
3,COc1cc(C(=O)OCc2cc3ccccc3[nH]c2=O)cc(OC)c1OC,17.4% (inactive)
4,COc1cc(C)c(Br)cc1S(=O)(=O)N1CCOCC1,11.9% (inactive)
5,FC(F)Oc1cccc2cccnc12,10.2% (inactive)
6,Cc1ccc(OCC2Cn3c(nc4c3c(=O)n(C)c(=O)n4C)O2)cc1 (configuration not stated),17.1% (inactive)
7,Cc1cnc(C(=O)Nc2ccccc2-n2cccc2)cn1,-12.6% (inactive)

# Test: TLR3 IRF3 reporter activation blockers – cell-based, poly I:C stimulus, luciferase, 10K MLSCN set, primary screen (AID 602277)
# Details: HEK293-TLR3 RL24 IRF3 luciferase reporter, at 10 µM, active compounds read high
row,Structure (SMILES),inhibition
1,Cc1cc(C)nc(SCc2nnc(SCC(=O)Nc3ncc(C)s3)n2Cc2ccco2)n1,11.7% (inactive)
2,COc1cccc(C2C(C(=O)c3cccs3)=C(O)C(=O)N2CCCn2ccnc2)c1OC (configuration not stated),7.94% (inactive)
3,COc1cc(C(=O)N(C)c2nnc(-c3cccnc3)s2)cc(OC)c1OC,-1.29% (inactive)
4,CC(=O)Nc1nnc(SCC(=O)NCC2CCCO2)s1 (configuration not stated),-9.89% (inactive)
5,O=C(CSc1nc2cc(S(=O)(=O)N3CCOCC3)ccc2o1)NC1CCCc2ccccc21 (configuration not stated),99.3% (active)
6,O=C(NCCN1CCOCC1)c1ccc(CS(=O)(=O)Cc2ccccc2F)o1,9.56% (inactive)
7,CCOC(=O)c1c(C)oc2ccc(NS(=O)(=O)c3ccc4c5c(cccc35)C(=O)N4)cc12,2.01% (inactive)
8,COC(=O)CCn1nnc(-c2ccc(C)cc2)n1,24.4% (inactive)
9,O=C(Nc1ccc(NC(=O)C2CC2)cn1)c1ccccc1Cl,-212% (inactive)
10,COc1ccc(NC(=O)CC2CCCCC2)cc1OC,-23% (inactive)
11,CC1(C)CC2CC(C)(CN2S(=O)(=O)c2ccc(N)cc2)C1 (configuration not stated),18.5% (inactive)
12,COc1cc(C(=O)NCC(=O)OCC(=O)c2ccc[nH]2)cc(OC)c1OC,16.7% (inactive)
13,C=CCSc1nnc(-c2ccc(Cl)cc2Cl)o1,-58.3% (inactive)
14,COc1cc(CC(=O)Oc2ccc3c(c2)OCO3)cc(OC)c1OC,99% (active)
15,C(=N\n1cnnc1)/c1cccc(OCCOc2ccccc2)c1,-51.4% (inactive)
16,CCN(CC)C(c1ccc(C)cc1)c1nnnn1C1CCCCC1 (configuration not stated),25.8% (inactive)
17,CCOC(=O)Nc1ccc2c(c1)N(C(=O)CCN1CCOCC1)c1ccccc1S2,18.1% (inactive)
18,Cc1cc(=O)c2n(Cc3ccccc3Cl)nc[n+]2[nH]1,8.5% (inactive)
19,CC12CN3CCN(CC(C3)C1(O)CN1CCCCC1)C2 (configuration not stated),35.8% (inactive)
20,Cc1cc(C)n(C(C)n2nc(C)cc2C)n1,12.7% (inactive)

row,Structure (SMILES),inhibition
1,COC(=O)CSc1nnc(CSc2nc(C)cc(C)n2)n1Cc1ccco1,3.66% (inactive)
2,Cc1cc(NC(=O)CSc2nc(C3CCCCC3)nc3ccccc23)no1,15.3% (inactive)
3,Cc1cccc(C)c1NC(=O)COC(=O)c1nonc1N,2% (inactive)
4,CCn1c(=N)n(CC(=O)c2ccco2)c2ccccc21,2.85% (inactive)
5,C=C(C)Cn1c(CCCNC(=O)C(C)(C)C)nc2ccccc21,98.2% (active)
6,Cc1cn(C2CC3OCC3O2)c(=O)[nH]c1=O (configuration not stated),5.51% (inactive)
7,CC(=O)Nc1ccc(Cc2ccncc2)cc1,4.37% (inactive)
8,O=C(Nc1ccon1)c1cccc(S(=O)(=O)N2CCCC2)c1,13.6% (inactive)
9,CCOC(=O)c1sc(NC(=O)CSc2ncn(-c3ccccc3)n2)nc1C,13% (inactive)
10,O=C(Nc1ccccc1)N(CCCN1CCOCC1)Cc1cc2cc3c(cc2[nH]c1=O)OCCO3,8.69% (inactive)
11,COCC(=O)n1nc(NCc2ccc(OC)cc2)nc1NCc1ccc(OC)cc1,8.87% (inactive)
12,Cc1ccc(S(=O)(=O)N2CCN(C(=O)N3CCOCC3)C2c2ccc(N(C)C)cc2)cc1 (configuration not stated),8.2% (inactive)
13,COc1cccc2c(=O)cc(C)n(CC(=O)Nc3ccc(C)c(C)c3)c12,-0.697% (inactive)
14,O=C(NCc1cccnc1)c1cccc(C(F)(F)F)c1,20.1% (inactive)
15,COc1ccc(C(=O)Nc2ccc(Cl)c(Cl)c2)c(OC)n1,-67% (inactive)
16,COc1cc(C(=O)OCc2cc3ccccc3[nH]c2=O)cc(OC)c1OC,18.2% (inactive)
17,COc1cc(C)c(Br)cc1S(=O)(=O)N1CCOCC1,4.48% (inactive)
18,FC(F)Oc1cccc2cccnc12,9.81% (inactive)
19,Cc1ccc(OCC2Cn3c(nc4c3c(=O)n(C)c(=O)n4C)O2)cc1 (configuration not stated),11.7% (inactive)
20,Cc1cnc(C(=O)Nc2ccccc2-n2cccc2)cn1,0.535% (inactive)
